For one sequence, binding signal results are on record in publication PMC7862700, “An all-to-all approach to the identification of sequence-specific readers for epigenetic DNA modifications on cytosine”.

Common to all, as to experiment: DAPPL (digital affinity profiling via proximity ligation, sequencing); 10 mM Tris-HCl pH 7.5, 50 mM NaCl, 1 mM DTT, 4% glycerol, room temperature, 30 min; GST-TFs on glutathione beads, 16-mer random dsDNA library, 0.1% formaldehyde crosslink after washing; high values mean tight binding
One test addresses T1, FEV (Homo sapiens, UniProt Q99581 1-238).
T1 sequence: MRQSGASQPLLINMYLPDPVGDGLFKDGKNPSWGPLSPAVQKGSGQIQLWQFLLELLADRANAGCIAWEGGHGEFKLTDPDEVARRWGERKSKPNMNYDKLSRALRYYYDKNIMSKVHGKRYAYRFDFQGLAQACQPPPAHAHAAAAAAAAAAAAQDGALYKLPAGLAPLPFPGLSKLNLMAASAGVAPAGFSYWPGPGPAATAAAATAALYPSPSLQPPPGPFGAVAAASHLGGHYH
The following applies: protein: recombinant; tags: N-terminal GST; dsDNA, one strand shown. The method in brief: (§1)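 Human transcription factors carrying a GST fusion were produced in yeast, bound to glutathione beads, tagged with DNA barcodes and pooled together with a tag-only sample. Each pool was held with 200 nmole of a random double-stranded 16-mer DNA library in Tris/NaCl/DTT/glycerol buffer for 30 min at room temperature, then washed, crosslinked in 0.1% formaldehyde, proximity-ligated with BsaI/T4 ligase (1 h, 37 °C), PCR-amplified and sequenced on an Illumina NextSeq500. Binding signal is the read frequency of each hexamer for a given factor divided by its frequency in the tag-only sample.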

A further test concerns the target ETV5 (Homo sapiens, UniProt P41161 1-510). The settings on record: protein: recombinant; tags: N-terminal GST; dsDNA, one strand shown. The method in brief: as §1
In a further test the target is HSF1 (Homo sapiens, UniProt Q00613 1-529). The settings on record: protein: recombinant; tags: N-terminal GST; chain copies: 3; dsDNA, one strand shown. The method in brief:
as §1

A further test addresses T2, SPIC (Homo sapiens, UniProt Q8N5J4 1-248).
T2 sequence: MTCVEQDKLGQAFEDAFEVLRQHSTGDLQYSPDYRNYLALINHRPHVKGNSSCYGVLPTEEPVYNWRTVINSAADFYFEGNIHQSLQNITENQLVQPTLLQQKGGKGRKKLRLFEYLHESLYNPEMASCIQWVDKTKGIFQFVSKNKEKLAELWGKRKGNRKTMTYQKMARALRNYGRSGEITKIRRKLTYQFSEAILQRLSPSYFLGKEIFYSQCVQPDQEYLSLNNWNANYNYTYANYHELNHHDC
The settings on record: protein: recombinant; tags: N-terminal GST; dsDNA, one strand shown. The procedure, abridged: as §1

The target of a further test is ELF4 (Homo sapiens, UniProt Q99607 1-663). The settings on record: protein: recombinant; tags: N-terminal GST; dsDNA, one strand shown. The method in brief: as §1
Chain of ELF4 (Q99607 whole entry): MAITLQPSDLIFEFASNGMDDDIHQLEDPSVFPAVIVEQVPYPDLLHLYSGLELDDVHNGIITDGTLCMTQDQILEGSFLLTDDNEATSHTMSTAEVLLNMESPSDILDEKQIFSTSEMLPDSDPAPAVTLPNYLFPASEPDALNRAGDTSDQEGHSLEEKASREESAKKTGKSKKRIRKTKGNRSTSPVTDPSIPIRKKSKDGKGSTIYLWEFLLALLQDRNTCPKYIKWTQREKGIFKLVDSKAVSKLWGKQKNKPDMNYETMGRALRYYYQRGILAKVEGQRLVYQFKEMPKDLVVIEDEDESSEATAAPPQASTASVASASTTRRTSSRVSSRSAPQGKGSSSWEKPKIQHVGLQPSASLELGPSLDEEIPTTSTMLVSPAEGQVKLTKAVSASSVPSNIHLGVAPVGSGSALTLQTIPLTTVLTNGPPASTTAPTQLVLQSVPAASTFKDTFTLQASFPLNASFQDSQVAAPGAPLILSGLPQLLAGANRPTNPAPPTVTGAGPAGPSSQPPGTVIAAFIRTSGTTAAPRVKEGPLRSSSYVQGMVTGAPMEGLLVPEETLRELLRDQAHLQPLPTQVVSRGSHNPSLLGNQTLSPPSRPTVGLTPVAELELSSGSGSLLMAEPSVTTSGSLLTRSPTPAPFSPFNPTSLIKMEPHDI
The next test deals with T3, ELK4 (Homo sapiens, UniProt P28324-2 1-405).
T3 sequence: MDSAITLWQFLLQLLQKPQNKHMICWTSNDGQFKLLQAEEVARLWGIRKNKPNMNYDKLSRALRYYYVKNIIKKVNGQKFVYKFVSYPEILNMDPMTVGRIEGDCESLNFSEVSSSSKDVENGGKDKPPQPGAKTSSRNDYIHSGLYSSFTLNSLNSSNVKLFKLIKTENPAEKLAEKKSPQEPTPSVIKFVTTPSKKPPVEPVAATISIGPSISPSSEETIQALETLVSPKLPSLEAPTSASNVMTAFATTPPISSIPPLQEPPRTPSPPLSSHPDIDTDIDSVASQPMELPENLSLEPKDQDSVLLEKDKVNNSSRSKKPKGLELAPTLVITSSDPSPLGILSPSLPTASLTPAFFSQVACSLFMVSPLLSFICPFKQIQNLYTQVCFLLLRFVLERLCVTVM
The settings on record: protein: recombinant; tags: N-terminal GST; dsDNA, one strand shown. The method in brief:
as §1

A further test concerns the target T4, ETV2 (Homo sapiens, UniProt O00321 1-342).
T4 sequence: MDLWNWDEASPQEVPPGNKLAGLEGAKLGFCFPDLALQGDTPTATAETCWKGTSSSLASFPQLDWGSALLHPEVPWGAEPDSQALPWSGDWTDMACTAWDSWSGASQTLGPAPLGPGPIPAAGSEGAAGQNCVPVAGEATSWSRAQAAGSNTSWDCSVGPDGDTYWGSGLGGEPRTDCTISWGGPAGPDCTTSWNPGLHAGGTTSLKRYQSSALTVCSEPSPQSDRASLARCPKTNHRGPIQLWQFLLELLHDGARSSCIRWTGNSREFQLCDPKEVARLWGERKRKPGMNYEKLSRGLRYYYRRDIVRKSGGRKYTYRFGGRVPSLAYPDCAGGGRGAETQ
The following applies: protein: recombinant; tags: N-terminal GST; dsDNA, one strand shown. The method in brief: as §1

The target in the next test is T5, ELF3 (Homo sapiens, UniProt P78545 1-371).
T5 sequence: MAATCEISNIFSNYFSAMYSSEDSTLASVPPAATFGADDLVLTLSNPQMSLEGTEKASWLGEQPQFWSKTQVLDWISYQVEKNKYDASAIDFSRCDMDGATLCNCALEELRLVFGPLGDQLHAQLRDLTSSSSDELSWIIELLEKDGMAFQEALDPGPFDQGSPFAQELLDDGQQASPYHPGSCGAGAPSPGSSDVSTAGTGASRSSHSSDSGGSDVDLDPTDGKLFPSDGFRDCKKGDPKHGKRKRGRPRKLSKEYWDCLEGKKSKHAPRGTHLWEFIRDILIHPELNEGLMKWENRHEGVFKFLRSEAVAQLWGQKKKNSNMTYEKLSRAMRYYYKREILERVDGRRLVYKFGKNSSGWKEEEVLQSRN
The following applies: protein: recombinant; tags: N-terminal GST; dsDNA, one strand shown. The procedure, abridged:
as §1

For a further test, the target named is CRX (Homo sapiens, UniProt O43186 1-299). The following applies: protein: recombinant; tags: N-terminal GST; dsDNA, one strand shown. The procedure, abridged:
as §1

Another test concerns the target ETV1 (Homo sapiens, UniProt P50549 1-477). The following applies: protein: recombinant; tags: N-terminal GST; dsDNA, one strand shown. The procedure, abridged: as §1
In a further test the target is T6, ERF (Homo sapiens, UniProt P50548 1-548).
T6 sequence: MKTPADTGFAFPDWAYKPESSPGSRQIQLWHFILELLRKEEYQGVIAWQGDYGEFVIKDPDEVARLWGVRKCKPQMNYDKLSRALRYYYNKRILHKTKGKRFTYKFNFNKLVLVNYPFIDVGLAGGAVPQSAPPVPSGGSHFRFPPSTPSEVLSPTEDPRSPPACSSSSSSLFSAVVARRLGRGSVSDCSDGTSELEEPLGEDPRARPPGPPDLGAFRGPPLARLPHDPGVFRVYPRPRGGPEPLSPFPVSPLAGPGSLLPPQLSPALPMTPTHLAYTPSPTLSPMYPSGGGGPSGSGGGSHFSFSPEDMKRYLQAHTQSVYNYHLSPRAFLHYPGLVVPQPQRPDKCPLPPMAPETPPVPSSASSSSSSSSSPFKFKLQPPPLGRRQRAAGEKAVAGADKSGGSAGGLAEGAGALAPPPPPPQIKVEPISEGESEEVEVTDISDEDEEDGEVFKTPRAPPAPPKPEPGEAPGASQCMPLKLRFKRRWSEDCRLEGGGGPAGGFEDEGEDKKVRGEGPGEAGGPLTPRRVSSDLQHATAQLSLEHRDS
The settings on record: protein: recombinant; tags: N-terminal GST; dsDNA, one strand shown. The procedure, abridged: as §1

The next test addresses T7, ETV3L (Homo sapiens, UniProt Q6ZN32 1-361).
T7 sequence: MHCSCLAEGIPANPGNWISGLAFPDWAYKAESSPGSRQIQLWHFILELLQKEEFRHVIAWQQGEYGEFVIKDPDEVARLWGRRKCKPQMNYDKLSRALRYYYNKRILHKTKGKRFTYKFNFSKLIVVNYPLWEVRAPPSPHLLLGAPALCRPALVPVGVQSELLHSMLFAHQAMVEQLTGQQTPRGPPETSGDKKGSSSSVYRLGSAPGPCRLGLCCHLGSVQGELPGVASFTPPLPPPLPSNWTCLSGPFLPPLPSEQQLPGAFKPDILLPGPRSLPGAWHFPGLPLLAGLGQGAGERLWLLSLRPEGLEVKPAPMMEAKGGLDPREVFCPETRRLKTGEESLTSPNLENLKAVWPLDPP
The following applies: protein: recombinant; tags: N-terminal GST; dsDNA, one strand shown. The procedure, abridged: as §1

A further test deals with T8, ETS2 (Homo sapiens, UniProt P15036 1-469).
T8 sequence: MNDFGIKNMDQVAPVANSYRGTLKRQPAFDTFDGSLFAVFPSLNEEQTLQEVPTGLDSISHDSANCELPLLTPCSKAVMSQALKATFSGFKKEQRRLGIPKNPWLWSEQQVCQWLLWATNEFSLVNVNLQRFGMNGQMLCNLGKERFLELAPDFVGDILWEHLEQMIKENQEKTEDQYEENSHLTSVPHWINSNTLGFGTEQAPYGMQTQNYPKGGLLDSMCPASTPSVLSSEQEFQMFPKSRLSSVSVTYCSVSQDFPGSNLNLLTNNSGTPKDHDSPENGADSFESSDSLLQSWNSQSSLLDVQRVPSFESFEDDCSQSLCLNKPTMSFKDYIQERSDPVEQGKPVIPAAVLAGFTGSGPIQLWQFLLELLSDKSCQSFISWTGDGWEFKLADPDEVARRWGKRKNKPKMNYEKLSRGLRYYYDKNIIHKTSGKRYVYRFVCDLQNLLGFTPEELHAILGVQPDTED
The following applies: protein: recombinant; tags: N-terminal GST; dsDNA, one strand shown. The method in brief:
as §1

The next test deals with T9, SPDEF (Homo sapiens, UniProt O95238 1-335).
T9 sequence: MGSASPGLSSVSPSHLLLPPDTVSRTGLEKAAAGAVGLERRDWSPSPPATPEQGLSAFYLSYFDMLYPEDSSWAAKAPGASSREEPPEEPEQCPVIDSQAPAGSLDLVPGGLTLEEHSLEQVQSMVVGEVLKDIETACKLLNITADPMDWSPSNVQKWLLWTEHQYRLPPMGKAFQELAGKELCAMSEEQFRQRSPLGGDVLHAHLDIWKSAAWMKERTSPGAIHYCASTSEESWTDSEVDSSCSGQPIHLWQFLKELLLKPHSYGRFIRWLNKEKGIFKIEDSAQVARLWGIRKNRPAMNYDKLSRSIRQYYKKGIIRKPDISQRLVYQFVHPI
The settings on record: protein: recombinant; tags: N-terminal GST; dsDNA, one strand shown. The procedure, abridged:
as §1

The next test concerns the target T10, ETV7 (Homo sapiens, UniProt Q9Y603 1-341).
T10 sequence: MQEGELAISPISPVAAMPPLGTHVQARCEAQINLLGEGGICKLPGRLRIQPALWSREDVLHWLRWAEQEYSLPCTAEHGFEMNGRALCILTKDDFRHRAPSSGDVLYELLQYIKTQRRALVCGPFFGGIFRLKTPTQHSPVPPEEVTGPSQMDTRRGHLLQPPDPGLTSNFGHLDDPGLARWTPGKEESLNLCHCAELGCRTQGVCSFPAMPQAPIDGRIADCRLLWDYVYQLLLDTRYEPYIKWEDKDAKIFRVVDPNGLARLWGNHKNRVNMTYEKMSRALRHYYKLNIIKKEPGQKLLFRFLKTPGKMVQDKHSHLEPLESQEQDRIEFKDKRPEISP
The settings on record: protein: recombinant; tags: N-terminal GST; dsDNA, one strand shown. The procedure, abridged:
as §1

For the next test, the target named is T11, ELF5 (Homo sapiens, UniProt Q9UKW6-2 1-255).
T11 sequence: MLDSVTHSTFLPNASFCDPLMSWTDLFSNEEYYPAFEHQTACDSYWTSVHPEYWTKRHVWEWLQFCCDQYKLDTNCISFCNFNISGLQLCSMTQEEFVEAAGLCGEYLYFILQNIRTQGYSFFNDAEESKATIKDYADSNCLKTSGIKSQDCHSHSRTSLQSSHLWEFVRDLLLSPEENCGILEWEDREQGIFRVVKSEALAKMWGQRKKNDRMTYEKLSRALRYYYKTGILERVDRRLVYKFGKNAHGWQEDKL
The following applies: protein: recombinant; tags: N-terminal GST; dsDNA, one strand shown. The method in brief:
as §1

The target in another test is T12, ETV3 (Homo sapiens, UniProt P41162-2 1-143).
T12 sequence: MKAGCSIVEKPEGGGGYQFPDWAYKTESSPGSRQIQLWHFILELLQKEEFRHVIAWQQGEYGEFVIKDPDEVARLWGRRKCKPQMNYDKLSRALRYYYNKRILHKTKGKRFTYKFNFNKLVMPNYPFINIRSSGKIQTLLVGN
The settings on record: protein: recombinant; tags: N-terminal GST; dsDNA, one strand shown. The method in brief:
as §1

The target in another test is ETV6 (Homo sapiens, UniProt P41212 1-452). The following applies: protein: recombinant; tags: N-terminal GST; dsDNA, one strand shown. The method in brief: as §1
Chain of ETV6 (P41212 whole entry): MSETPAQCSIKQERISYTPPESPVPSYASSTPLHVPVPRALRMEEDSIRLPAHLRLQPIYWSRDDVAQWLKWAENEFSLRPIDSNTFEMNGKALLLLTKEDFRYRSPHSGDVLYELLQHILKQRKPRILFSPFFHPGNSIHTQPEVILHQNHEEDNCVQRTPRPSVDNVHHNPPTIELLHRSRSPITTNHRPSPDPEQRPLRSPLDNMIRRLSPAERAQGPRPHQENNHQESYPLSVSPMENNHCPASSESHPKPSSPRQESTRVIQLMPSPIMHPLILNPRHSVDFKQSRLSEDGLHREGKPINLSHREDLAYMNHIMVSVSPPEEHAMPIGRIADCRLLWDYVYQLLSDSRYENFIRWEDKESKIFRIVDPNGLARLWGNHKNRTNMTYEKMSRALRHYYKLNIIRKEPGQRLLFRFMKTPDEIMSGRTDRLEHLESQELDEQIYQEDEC

Chain of ETV1 (P50549 whole entry): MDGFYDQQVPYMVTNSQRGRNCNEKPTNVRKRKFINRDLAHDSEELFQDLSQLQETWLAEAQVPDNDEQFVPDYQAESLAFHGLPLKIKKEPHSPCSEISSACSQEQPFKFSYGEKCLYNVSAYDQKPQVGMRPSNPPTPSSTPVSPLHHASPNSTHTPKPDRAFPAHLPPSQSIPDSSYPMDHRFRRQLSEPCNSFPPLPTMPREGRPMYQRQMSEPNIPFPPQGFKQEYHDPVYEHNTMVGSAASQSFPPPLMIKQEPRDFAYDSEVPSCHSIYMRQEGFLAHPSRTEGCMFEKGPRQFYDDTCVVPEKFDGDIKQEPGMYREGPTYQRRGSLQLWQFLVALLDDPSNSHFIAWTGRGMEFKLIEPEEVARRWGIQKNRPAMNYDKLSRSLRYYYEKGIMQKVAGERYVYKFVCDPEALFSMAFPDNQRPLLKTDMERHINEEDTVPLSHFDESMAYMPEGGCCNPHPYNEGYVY
Chain of HSF1 (Q00613 whole entry): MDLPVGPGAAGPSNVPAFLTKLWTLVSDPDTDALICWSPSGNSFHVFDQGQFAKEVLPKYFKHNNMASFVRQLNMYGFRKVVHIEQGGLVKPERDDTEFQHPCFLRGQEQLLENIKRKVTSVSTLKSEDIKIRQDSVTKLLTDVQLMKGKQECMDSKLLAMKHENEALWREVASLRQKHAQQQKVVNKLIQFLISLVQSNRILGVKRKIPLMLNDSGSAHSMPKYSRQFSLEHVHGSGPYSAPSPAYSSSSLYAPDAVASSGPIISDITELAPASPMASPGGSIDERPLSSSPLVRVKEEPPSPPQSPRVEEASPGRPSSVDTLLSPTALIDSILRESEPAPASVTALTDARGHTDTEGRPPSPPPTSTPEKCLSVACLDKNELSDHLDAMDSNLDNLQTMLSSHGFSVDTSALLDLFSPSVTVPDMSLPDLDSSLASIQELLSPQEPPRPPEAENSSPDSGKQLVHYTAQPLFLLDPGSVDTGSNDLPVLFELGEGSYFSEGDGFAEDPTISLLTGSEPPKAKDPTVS
Chain of CRX (O43186 whole entry): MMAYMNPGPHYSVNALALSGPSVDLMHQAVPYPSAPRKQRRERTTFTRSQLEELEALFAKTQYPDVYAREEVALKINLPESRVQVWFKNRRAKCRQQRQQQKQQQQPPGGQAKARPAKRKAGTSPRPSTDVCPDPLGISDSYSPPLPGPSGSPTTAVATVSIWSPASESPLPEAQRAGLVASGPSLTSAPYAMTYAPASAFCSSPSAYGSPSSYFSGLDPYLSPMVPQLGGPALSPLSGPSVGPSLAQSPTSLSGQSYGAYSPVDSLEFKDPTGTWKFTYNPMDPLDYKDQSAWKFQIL
Chain of ETV5 (P41161 whole entry): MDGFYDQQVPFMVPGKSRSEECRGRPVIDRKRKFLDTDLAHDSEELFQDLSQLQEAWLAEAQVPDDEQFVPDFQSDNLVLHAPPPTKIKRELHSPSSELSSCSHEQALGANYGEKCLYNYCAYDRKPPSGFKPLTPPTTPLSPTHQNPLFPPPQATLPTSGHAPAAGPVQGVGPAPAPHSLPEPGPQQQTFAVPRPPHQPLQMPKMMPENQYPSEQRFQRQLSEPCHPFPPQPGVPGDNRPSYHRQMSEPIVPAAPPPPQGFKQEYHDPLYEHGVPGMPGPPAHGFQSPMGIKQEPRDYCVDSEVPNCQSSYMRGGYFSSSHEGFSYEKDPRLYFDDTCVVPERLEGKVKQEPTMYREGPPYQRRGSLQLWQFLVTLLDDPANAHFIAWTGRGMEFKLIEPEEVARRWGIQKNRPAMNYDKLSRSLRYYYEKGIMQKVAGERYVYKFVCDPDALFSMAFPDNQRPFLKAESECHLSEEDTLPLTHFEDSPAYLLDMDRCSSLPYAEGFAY

On to ATCGAA, for which the binding signal is 1.08 fold enrichment (6-mer frequency, TF over GST control) in the test with FEV; 1.16 fold enrichment (6-mer frequency, TF over GST control) in the test with ETV5; 1.87 fold enrichment (6-mer frequency, TF over GST control) with HSF1; 1.11 fold enrichment (6-mer frequency, TF over GST control) in the test with SPIC; 1.14 fold enrichment (6-mer frequency, TF over GST control) with ELF4; 1.14 fold enrichment (6-mer frequency, TF over GST control) with ELK4. Further, the binding signal is 1.07 fold enrichment (6-mer frequency, TF over GST control) with ETV2; 1.07 fold enrichment (6-mer frequency, TF over GST control) with ELF3; 1.31 fold enrichment (6-mer frequency, TF over GST control) with CRX; 1.13 fold enrichment (6-mer frequency, TF over GST control) with ETV1; 1.18 fold enrichment (6-mer frequency, TF over GST control) with ERF; 1.16 fold enrichment (6-mer frequency, TF over GST control) in the test with ETV3L. For the same sequence, the binding signal is 1.2 fold enrichment (6-mer frequency, TF over GST control) in the test with ETS2; 1.09 fold enrichment (6-mer frequency, TF over GST control) in the test with SPDEF; 1.25 fold enrichment (6-mer frequency, TF over GST control) with ETV7; 1.05 fold enrichment (6-mer frequency, TF over GST control) in the test with ELF5; 1.03 fold enrichment (6-mer frequency, TF over GST control) with ETV3; 1.05 fold enrichment (6-mer frequency, TF over GST control) with ETV6.
